105 sequences from PubChem BioAssay AID1347423 (Functional Genomics Laboratory (NCATS/FGL), 2020) can be followed below.

Hit rate of the full screen: of about 52,000 sequences, about 210 (0.4%) were called active. This excerpt belongs to a sample that is enriched for actives. Values without a mark were called inactive.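 The calls were made as follows: active = gene whose silencing raises cell survival under the drug, median off-target-corrected z-score across its silencing RNAs 2 or more; inactive = the rest.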

This assay is described as follows: Resistance to Poly (ADP-Ribose) Polymerase inhibitor: Gene Identification via Genome-wide siRNA Screen. The settings on record: mouse BRCA2 R2336H ES cells, olaparib, CellTiter-Glo viability; active compounds read high. The method, boiled down:
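Mouse BRCA2 R2336H ES cells were reverse-transfected with siRNA (20 nM final), treated at 48 h with 500 nM olaparib, and read by CellTiter-Glo after 72 h. Scores: MAD-based z per siRNA, median per gene, seed off-target correction.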
(In general: In ATP-based viability assays light output follows the ATP content of the culture.)
With GGAGAUGGAGAAGUAGAUUTT against Abcf2, the z-score was 0.0903.

GGAUUUGGCCAACUCACCCTT against Acpp: the z-score was 0.16 (active).

For the sequence GCUCUCACACCCUUAUGUATT against Sdfr1, the z-score is -1.45.

Regarding GGAGACUCAGGAAAAAAUUTT against Olfr1424, the z-score was 0.238.

Turning to “CGUACUCUAUGAGGUGCCATT against Rab6ip1”, the z-score was 0.703.

Take GGAACACCGAACAUAAAUATT against Gm610: the z-score was -0.526.

On to GGCGGUGAUCCAGGGUUUATT against Klc2, for which the z-score was -0.0337.

In the case of “GGACAUAAAAAUACGCCAGTT against Hsf1”, the z-score was 3.22.

Turning to “GGUGGAAUGAAAUAUGAAGTT against Ptp4a1”, the z-score is 0.0271.

With GGAAGUCAGACAGAUUUAATT against Prss33, the z-score was 3.17 (active).

Regarding “GGAUAACCUUAACUUCUGATT against 2810449C13Rik”, the z-score was 2.16.

CCAACAAUCCGUAUCGACCTT against 4930425N13Rik: the z-score is -0.139.

For GGGAAAUCAGUUUUACAAATT against Chl1, the z-score was 2.76 (active).

Turning to GACCGAGUUCAAAGCGAACTT against Atp5e, the z-score was -2.59.

Consider “CCUGCACAGGAUAAUUAUGTT against Zfp426”, for which the z-score was 1.21.

As for CGAUGAAAUCAUCACUAUCTT against Cyfip1, the z-score is -0.619.

For CCUCUAGUAAAGAAAUAGATT against 2610019N13Rik, the z-score is -2.5.

For the sequence GGAAGAACUUUAAAAAUGCTT against Mic2l1, the z-score is 0.477.

As to GCAUGCGCGCUACACUCUATT against Adamts5, the z-score is 0.75 (active).

As to “GGAUAUUCUUCCAGUCUUUTT against MGC118154”, the z-score was -1.48.

Regarding GCUUCUAAGCCGAAGGCCATT against Hist1h1d, the z-score was 0.442.

For the sequence GGAAGGAAGAAAAAAUAGUTT against Acat1, the z-score was -0.146.

Turning to CCAAGUUCACAAUUGUUCUTT against Gm457, the z-score was -0.19.

Turning to GGUCUUAGAAGAUUUUUCUTT against Adam21, the z-score was 2.43 (active).

As to GGUUUUUGAGCCAUAUCCATT against 4632404H22Rik, the z-score was 0.625.

GCACAAGAGGUAUCCUUGCTT against A630038D02: the z-score was -0.381.

Take GGAUCACAGCGAUUAUUGATT against D630028G08Rik: the z-score was -0.512.

Take CCCGCUCAAGAUCCUGUUUTT against 2310011J03Rik: the z-score was -1.85.

For GGUGAUACGUAUUUUUUAGTT against 2700050F09Rik, the z-score is 1.03 (active).

For GGAGUUUGCCACAAUUGUUTT against 2810408E11Rik, the z-score was -1.26.

Regarding CCUCAAUUGCAUGUGACCUTT against Itgb1bp1, the z-score is -0.642.

As for GGGUUUUGUGUAAAAGGUUTT against Olfr584, the z-score is 1.72 (active).

Take CCAAGUAUUUCACAAACCGTT against Slc29a1: the z-score was 1.5.

For GAACCUUUUCCGUUUCGAGTT against Cebpb, the z-score was 0.245.

For the sequence GCAUUCGGCUGAGAAGAUGTT against Foxb2, the z-score is -1.8.

Consider “GCUUGUCUCACACAGCUCUTT against Olfr401”, for which the z-score was -0.379.

As to “GGAAGACCUGAUUGGAAAATT against Trpm1”, the z-score is 0.553.

In the case of GGGACAUACAUAUCCUCCUTT against 1300013D05Rik, the z-score is 1.31.

As to UUCUGUGCAUCCUGUCCUATT against Kcnk15, the z-score is -0.484 (active).

As to GGAGCUCAACAAGUUGCUUTT against Hist1h2aa, the z-score was -0.0931.

Consider GGAGGUCCAGCUGUUCAUGTT against Kcnn4, for which the z-score is 2.89.

Consider CCAACUUCAAAACUAUCGUTT against Trp53bp1, for which the z-score was 1.96 (active).

As for “GGUAUGAGUGAAGAAAAGATT against Ifi205”, the z-score was -0.37.

Take GGAGAUGACGUGAAAACAATT against Srf: the z-score is 1.93.

In the case of “GACAUUUGUAUGCAGUCAUTT against V1ri9”, the z-score is 0.237.

Regarding CCAUCUUGGGUUCUGGUCATT against BC057627, the z-score is -0.312 (active).

Take GGUUAAAGAAGCCAUGAAATT against Olfr480: the z-score is 1.26.

Turning to GCUAAAAUUGGAUCAAGGATT against Ccbp2, the z-score is 2.14.

In the case of “GGACCAGGUUCACUUCCCUTT against Ovol1”, the z-score was 0.343.

As to GCAAAGCUGAUGGACUCAATT against 2410018M08Rik, the z-score was -0.965.

As to “CCUACUUCCUCCAUUUAGGTT against 5033413D22Rik”, the z-score is 1.42.

Turning to “GGCCAGGAGAAGAAGAUACTT against E130014J05Rik”, the z-score was 4.51 (active).

In the case of GCAGCUGGCUGCUUUCACATT against AV028368, the z-score is -0.955.

Take GCACAGUGGAUGCAAUCAGTT against Btbd1: the z-score is 0.346.

Take GGACUUUGAAGAGGACAAUTT against Dhx38: the z-score is -2.18.

On to “GGAUCUGAAGGAAUACUUUTT against 2400010G15Rik”, for which the z-score was 2.14 (active).

On to “GCCUUUAUAGUCUUAAGCATT against 2810475A17Rik”, for which the z-score was -1.55.

Turning to GGUCCCAGUGUCAUGUCUUTT against Cdipt, the z-score was 0.00151.

For GGACUGAGGAAGAAUUUAATT against Grp58, the z-score is -0.954.

For the sequence GGUUUGAAAUCAGCAUGAUTT against A530065I17Rik, the z-score was -0.647.

As to GCGAACUCCUCUUUAGGCATT against Chrng, the z-score was -0.258 (active).

Regarding GGCUGUCUUGAUUUUGAUUTT against C3ar1, the z-score is -0.0188.

For the sequence GCAUAUGGUCCACUAAAAATT against Kcnj4, the z-score was 0.316.

For “GGACACAAAUGACAUCAACTT against Ptpns1”, the z-score is -0.156.

Consider GGAAGAGAGAUGGAAAAAATT against Gcnt1, for which the z-score was -0.555.

As for CCAGAACUUCCCAUUAAAATT against Alg8, the z-score is -0.0137.

As to GGACCUCAGCGAAGACAAUTT against BC034097, the z-score was 2.03 (active).

As to “CGCCCAGUGCAAUUUUUUCTT against Gm592”, the z-score is -0.745.

Regarding “GGGUGAAAAGCAUUUCUGUTT against MGI:1923902”, the z-score is 1.38.

Consider CCUAAAACUCACCAUAGAGTT against Nfatc3, for which the z-score is -0.0858.

As to GGUGUCCUUUCAAGUUGAUTT against C530005A01Rik, the z-score is -0.63.

On to CGAACAGUCUGUAUGGCGATT against Jak1, for which the z-score is 3.46 (active).

“GGACCCUGAAGGAGCUGAATT against Per2”: the z-score is -1.32.

For the sequence GGAUCUAUAAGGACUACAUTT against Bmp7, the z-score is -0.68.

Regarding “GGUCUCCACCUCCAUAUCCTT against Slc15a3”, the z-score is 0.715.

For GGAGGAAGAAACAGAACCATT against A930021G21Rik, the z-score was -2.36.

For the sequence GGGAUGUAUUAGUGAAAGGTT against Dm15, the z-score is -0.213.

For GCUUAACCGUUUUUUCAAATT against Tgif, the z-score was 0.555.

With CCUUAUUGGGUCAUAAGCATT against 2210403B10Rik, the z-score was 0.798.

As to GGAACUGCUUACGAAAUACTT against Lama4, the z-score was -0.374.

As to GGAGGUGUUGAACAAGUGCTT against 1700008P20Rik, the z-score is -1.32.

Consider GGUACUCGGUUAUCAUGAATT against Olfr1403, for which the z-score was 1.39.

Regarding GGCAAAAGUGGUUAUUGAATT against Itga6, the z-score is 3.02 (active).

As for GGAAGGAAGAGAAAAACAATT against D11Ertd730e, the z-score was -1.34.

As to GCUUGCAUGUACAGACAUUTT against Olfr517, the z-score is 1.3.

For GGCUAGCUAACUAUCUCUGTT against 9230105I15Rik, the z-score was 0.89.

In the case of GGCCAAUUUGAAUAAUCUATT against Zfp119, the z-score is 0.0816.

Regarding GCCAUAUACAGGUUCAAAGTT against Msh6, the z-score was 0.613.

For CGUAUCAAACAGGAAAUGGTT against Arid5b, the z-score was 1.02.

For the sequence “GGACAAAGGUGUCAACUCCTT against Crmp1”, the z-score was -0.491.

With CCCUGUCUCCCGCAUAGAATT against Itgb6, the z-score is 1.67 (active).

For the sequence CCUAUUUUUUCUCCACUGATT against Sntg1, the z-score is -0.718.

Turning to GGGUAUCUUCUGGAAAACATT against Angptl4, the z-score was 0.203.

For the sequence “GGUCAUAGGUACGUAUCCGTT against 6430529G09Rik”, the z-score was -0.0313.

GGACUUUUACCAGUUCUCCTT against Ece2: the z-score is 0.967.

Regarding GCUAUAUCUAAAGCUAUUCTT against Sgpp1, the z-score is 0.574 (active).

For GGAACAGGAAUAACAUGACTT against V1re9, the z-score was 1.65.

As for CCUAUCUUUACCACAUAGATT against 9030624J02Rik, the z-score was -0.939.

Turning to GGGAAGUCACUUUUGUUCCTT against Top2a, the z-score was -1.25.

For GGGUUCAAGAGAUGAUAUUTT against Usp11, the z-score is 2.47 (active).

GGGACACAAUUCUUUGAAATT against G630009D10Rik: the z-score was 0.375.

For “CCCAGCUAUGCGAUCUUAATT against 1300003B13Rik”, the z-score was -1.51.

In the case of GCGAGUUGGAAUUGAGAUCTT against Casp8, the z-score is 0.155.

With GGAACGAUCGAAACAAGAATT against Rarg, the z-score is 3.59 (active).

Turning to GGAGAAGAAGCAGAGAGAATT against C530028I08Rik, the z-score was -0.263.
